The source made the active and inactive calls.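 The calls were made as follows, unless noted: active = fluorescence slope higher than the sample average by over 3 SD (cut at about -0.22 in these data, passing the limit was not always enough); inactive = the rest.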
How the values were obtained:
[1] = inhibitors of TNFa-induced NFkB p65 translocation, primary screen, imaging, HUVEC, MLSMR starter and 10KST1 sets (AID 438;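 active = inhibition above 20% together with a positive visual image hit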;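 also: compound added about 3h40 before a 20 min TNFalpha stimulation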;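 as to inhibition: signal is the nuclear over cytoplasmic p65 intensity ratio per well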); conditions: HUVEC TNFa-induced p65 nuclear translocation; cell count: measured here: nuclei count (cytotoxicity indicator), at 2.08 µM; inhibition: at 2 µM, stronger effect = higher value, 0% TNFa-plus-vehicle, 100% no-TNFa wells
[2] = reduction of polyQ htt aggregates in cells – imaging, exon1htt(103Q)mCFP cells, high-content imaging, primary screen (AID 483;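 active = visual image review flags a hit and inhibition of aggregation exceeds 20%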;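 also: compound exposure lasted 3 days before fixation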;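 as to nuclei count: percent of the per-plate median nuclei count of sample wells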); conditions: exon1htt(103Q)mCFP cell line, aggregate imaging, at 2 µM; inhibition of aggregation: stronger effect = higher value; nuclei count: measured here: cell count, toxicity
[3] = endothelial E-selectin expression blockers – imaging, HUVEC, immunofluorescence, MLSMR starter and 10KST1 sets, primary screen (AID 487;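 active = visually confirmed hit in the image check and inhibition above 20%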;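 as to inhibition: signal is fraction of cell area covered by stained E-selectin grains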;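 as to nuclei count: 100% = median nuclei count of all wells on the same plate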); conditions: HUVEC TNFalpha-induced E-selectin immunofluorescence imaging, at 2 µM; inhibition: stronger effect = higher value; nuclei count: measured here: cell number, toxicity
[4] = target: Voltage-gated potassium channel subunit beta-2 (Rattus norvegicus) (UniProt P62483); assay: inhibitors of rat Kvbeta2 reductase activity – biochemical, NADPH fluorescence, primary screen (AID 622); conditions: recombinant KvBeta, 4-cyanobenzaldehyde reduction, at 10 µM, stronger effect = higher value;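 also: slope of raw intensity against log time taken from 70 to 1610 s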
[5] = target: Voltage-gated potassium channel subunit beta-2 (Rattus norvegicus) (UniProt P62483); assay: enhancers of rat Kvbeta2 NADPH turnover – biochemical, NADPH fluorescence, primary screen (AID 623;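 active = NADPH fluorescence slope more negative than the mean of all samples by about 3 SD, 99.7% confidence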;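 also: fluorescence intensity change per second fitted from 20 to 320 s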); conditions: Recombinant KvBeta, NADPH fluorescence decrease slope, 10 min; at 10 µM; stronger effect = lower value
[6] = target: Alpha-2C adrenergic receptor (Homo sapiens) (UniProt P18825); assay: compounds altering alpha2C-coupled GIRK flux – cell-based, HEK293 alpha2C/GIRK1/2, thallium flux, primary screen (AID 624;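 active = fluorescence slope after compound addition differing from the mean of all screened samples at 99.7% confidence, in either direction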;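 also: slope of fluorescence ratio to pre-addition baseline per second over 15 to 24 s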); conditions: thallium flux BTC fluorescence, at 10 µM, actives lie on both sides
[7] = blockers of RIG-like receptor reporter activation – cell-based, Sendai virus stimulus, luciferase, 10K MLSCN set, TLR/RLR signaling modifier project, primary screen (AID 602276;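 active = inhibition at or above 50% at 10 µM; inactive = inhibition below 50%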;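 also: firefly luciferase from ISG56 promoter only with Renilla not read in this screen; 0% = Sendai virus plus DMSO and 100% = medium plus DMSO without virus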); conditions: HEK293 RL24 IRF3 luciferase reporter, at 10 µM, stronger effect = higher value
[8] = TLR3 IRF3 reporter activation blockers – cell-based, poly I:C stimulus, luciferase, 10K MLSCN set, primary screen (AID 602277;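 active = inhibition of the reporter signal at or above 50%; inactive = inhibition below 50%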); conditions: HEK293-TLR3 RL24 IRF3 luciferase reporter, at 10 µM, stronger effect = higher value

Chain of Voltage-gated potassium channel subunit beta-2 (Rattus norvegicus) (P62483 whole entry, looked up): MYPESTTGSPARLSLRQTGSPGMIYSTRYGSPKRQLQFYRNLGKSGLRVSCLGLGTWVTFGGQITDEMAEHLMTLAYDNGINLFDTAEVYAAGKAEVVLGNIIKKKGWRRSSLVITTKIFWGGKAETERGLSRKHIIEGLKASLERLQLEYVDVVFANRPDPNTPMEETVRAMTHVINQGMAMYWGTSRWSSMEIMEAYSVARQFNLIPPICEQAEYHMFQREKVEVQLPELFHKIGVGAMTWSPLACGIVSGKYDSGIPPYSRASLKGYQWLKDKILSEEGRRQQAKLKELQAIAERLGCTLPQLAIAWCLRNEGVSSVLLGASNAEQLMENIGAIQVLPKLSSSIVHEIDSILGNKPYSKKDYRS
Chain of Alpha-2C adrenergic receptor (Homo sapiens) (P18825 whole entry, looked up): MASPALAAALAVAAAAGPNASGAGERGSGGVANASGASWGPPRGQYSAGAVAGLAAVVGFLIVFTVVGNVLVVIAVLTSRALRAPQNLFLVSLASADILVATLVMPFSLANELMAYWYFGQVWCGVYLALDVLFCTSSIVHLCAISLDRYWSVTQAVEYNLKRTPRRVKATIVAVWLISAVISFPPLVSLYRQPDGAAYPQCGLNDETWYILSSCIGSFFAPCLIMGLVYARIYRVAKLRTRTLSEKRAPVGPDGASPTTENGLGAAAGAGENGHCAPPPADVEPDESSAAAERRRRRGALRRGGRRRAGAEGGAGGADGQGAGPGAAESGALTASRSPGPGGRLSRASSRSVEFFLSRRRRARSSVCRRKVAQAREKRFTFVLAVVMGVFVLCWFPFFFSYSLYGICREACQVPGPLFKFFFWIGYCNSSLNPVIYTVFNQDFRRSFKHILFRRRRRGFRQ

Q: Which cell count [1] does the source give for `CSC1=C(C#N)C(c2ccc(Cl)cc2)C2=C(CC(C)(C)CC2=O)N1` (centres undefined) here?
A: 391

Q: What about the inhibition [1] of the same compound?
A: -3.3% (inactive)

Q: And the inhibition of aggregation [2]?
A: 29.1% (inactive)

Q: What about the nuclei count [2] of the same compound?
A: 81.5%

Q: And the inhibition [3]?
A: -5.3% (inactive)

Q: What about the nuclei count [3] of the same compound?
A: 108%

Q: And the fluorescence slope [4]?
A: -0.416 (inactive)

Q: What about the NADPH fluorescence slope [5] of the same compound?
A: 5.8e-06 (inactive)

Q: And the slope [6]?
A: 0.00657 (inactive)

Q: What about the inhibition [7] of the same compound?
A: 1.71% (inactive)

Q: What about the inhibition [8] of the same compound?
A: 24.5% (inactive)

Q: What does the source list for `CCOc1ccccc1CNC(=O)CCN1C(=O)COc2ccccc21`?
A: cell count [1]: 630; inhibition [1]: -1.8% (inactive); inhibition of aggregation [2]: -12.2% (inactive); nuclei count [2]: 47.7%; inhibition [3]: -71.5% (inactive); nuclei count [3]: 94.5%; fluorescence slope [4]: -0.379 (inactive); NADPH fluorescence slope [5]: -2.3e-05 (inactive); slope [6]: 0.00611 (inactive); inhibition [7]: 12.2% (inactive); inhibition [8]: 2.75% (inactive)

Q: Which cell count [1] does the source give for `COc1ccc(-c2cc(C(F)(F)F)n3ncc(C(=O)NCC4CCCO4)c3n2)cc1` (centres undefined) here?
A: 669

Q: And the inhibition [1]?
A: 6.7% (inactive)

Q: What about the inhibition of aggregation [2] of the same compound?
A: -1% (inactive)

Q: What about the nuclei count [2] of the same compound?
A: 67.5%

Q: What about the inhibition [3] of the same compound?
A: 57.7% (inactive)

Q: What about the nuclei count [3] of the same compound?
A: 95.2%

Q: What about the fluorescence slope [4] of the same compound?
A: -0.00373 (active)

Q: And the NADPH fluorescence slope [5]?
A: 2e-06 (inactive)

Q: What about the slope [6] of the same compound?
A: 0.00552 (inactive)

Q: What about the inhibition [7] of the same compound?
A: 13.6% (inactive)

Q: And the inhibition [8]?
A: 25.3% (inactive)

Q: With `CCCSCCCNC(=O)Cn1cc2c(n1)CCC(C)C2` (centres undefined) as the compound, how does the cell count [1] read?
A: 652

Q: And the inhibition [1]?
A: -3.3% (inactive)

Q: What about the inhibition of aggregation [2] of the same compound?
A: 3.5% (inactive)

Q: What about the nuclei count [2] of the same compound?
A: 92%

Q: And the inhibition [3]?
A: 21.4% (inactive)

Q: What about the nuclei count [3] of the same compound?
A: 103%

Q: And the fluorescence slope [4]?
A: -0.615 (inactive)

Q: And the NADPH fluorescence slope [5]?
A: -2.5e-05 (inactive)

Q: And the slope [6]?
A: 0.00719 (inactive)

Q: What about the inhibition [7] of the same compound?
A: -8.61% (inactive)

Q: What about the inhibition [8] of the same compound?
A: 10.5% (inactive)

Q: With `Cc1c(C(=O)NCc2ccccc2)oc2c1C(=O)CCC2` as the compound, how does the cell count [1] read?
A: 530

Q: And the inhibition [1]?
A: -18.8% (inactive)

Q: What about the inhibition of aggregation [2] of the same compound?
A: -28.3% (inactive)

Q: And the nuclei count [2]?
A: 101%

Q: What about the inhibition [3] of the same compound?
A: -70% (inactive)

Q: And the nuclei count [3]?
A: 121%

Q: And the fluorescence slope [4]?
A: -0.372 (inactive)

Q: What about the NADPH fluorescence slope [5] of the same compound?
A: -6.4e-05 (inactive)

Q: And the slope [6]?
A: 0.00395 (inactive)

Q: And the inhibition [7]?
A: -4.65% (inactive)

Q: What about the inhibition [8] of the same compound?
A: -7.05% (inactive)

Q: For `COc1ccc(C)cc1NS(=O)(=O)c1ccc(NS(=O)(=O)c2ccc(NC(C)=O)cc2)cc1`, which cell count [1] is on record?
A: 345

Q: What about the inhibition [1] of the same compound?
A: -7.8% (inactive)

Q: And the inhibition of aggregation [2]?
A: -15.2% (inactive)

Q: And the nuclei count [2]?
A: 99.4%

Q: What about the inhibition [3] of the same compound?
A: -16.4% (inactive)

Q: And the nuclei count [3]?
A: 119%

Q: What about the fluorescence slope [4] of the same compound?
A: -0.514 (inactive)

Q: What about the NADPH fluorescence slope [5] of the same compound?
A: -6e-05 (inactive)

Q: And the slope [6]?
A: 0.00545 (inactive)

Q: What about the inhibition [7] of the same compound?
A: 19.9% (inactive)

Q: And the inhibition [8]?
A: 24.8% (inactive)

Q: With `O=C1C(c2ccncc2)=C(O)c2ccccc21` as the compound, how does the cell count [1] read?
A: 302

Q: What about the inhibition [1] of the same compound?
A: -8.6% (inactive)

Q: And the inhibition of aggregation [2]?
A: 1.9% (inactive)

Q: And the nuclei count [2]?
A: 73%

Q: And the inhibition [3]?
A: 0.7% (inactive)

Q: And the nuclei count [3]?
A: 91.1%

Q: And the fluorescence slope [4]?
A: -0.333 (inactive)

Q: What about the NADPH fluorescence slope [5] of the same compound?
A: -1.1e-05 (inactive)

Q: And the slope [6]?
A: 0.00364 (inactive)

Q: What about the inhibition [7] of the same compound?
A: 4.51% (inactive)

Q: And the inhibition [8]?
A: -0.387% (inactive)

Q: Which cell count [1] does the source give for `COC(=O)c1cccc(NC(=O)CSc2nnc(COc3ccccc3)n2C)c1` here?
A: 671

Q: What about the inhibition [1] of the same compound?
A: -5.4% (inactive)

Q: What about the inhibition of aggregation [2] of the same compound?
A: -2.2% (inactive)

Q: What about the nuclei count [2] of the same compound?
A: 101%

Q: And the inhibition [3]?
A: -88% (inactive)

Q: What about the nuclei count [3] of the same compound?
A: 135%

Q: What about the fluorescence slope [4] of the same compound?
A: -0.436 (inactive)

Q: And the NADPH fluorescence slope [5]?
A: -4.3e-05 (inactive)

Q: What about the slope [6] of the same compound?
A: 0.00598 (inactive)

Q: What about the inhibition [7] of the same compound?
A: 11.9% (inactive)

Q: What about the inhibition [8] of the same compound?
A: 14% (inactive)

Q: Which results are given for `CC(C)(C)C(=O)NC1CCN(C(=O)N2CCCC2)CC1`?
A: cell count [1]: 685; inhibition [1]: -6.3% (inactive); inhibition of aggregation [2]: -5.3% (inactive); nuclei count [2]: 107%; inhibition [3]: -36.6% (inactive); nuclei count [3]: 118%; fluorescence slope [4]: -0.311 (inactive); NADPH fluorescence slope [5]: -3.2e-05 (inactive); slope [6]: 0.00525 (inactive); inhibition [7]: 12.1% (inactive); inhibition [8]: 20.9% (inactive)

Q: Which cell count [1] does the source give for `O=C(NCCCCNC(=O)c1c(F)c(F)c(F)c(F)c1F)c1c(F)c(F)c(F)c(F)c1F` here?
A: 778

Q: What about the inhibition [1] of the same compound?
A: 1% (inactive)

Q: What about the inhibition of aggregation [2] of the same compound?
A: 10.7% (inactive)

Q: What about the nuclei count [2] of the same compound?
A: 104%

Q: What about the inhibition [3] of the same compound?
A: -48.4% (inactive)

Q: And the nuclei count [3]?
A: 110%

Q: What about the fluorescence slope [4] of the same compound?
A: -0.308 (inactive)

Q: And the NADPH fluorescence slope [5]?
A: 3.6e-05 (inactive)

Q: What about the slope [6] of the same compound?
A: 0.00647 (inactive)

Q: And the inhibition [7]?
A: 12.8% (inactive)

Q: And the inhibition [8]?
A: 20% (inactive)

Q: Which results are given for `CC1(C)CC(=O)N(CC(=O)NCc2ccccc2)c2ccccc2S1(=O)=O`?
A: cell count [1]: 807; inhibition [1]: -1.7% (inactive); inhibition of aggregation [2]: -7.8% (inactive); nuclei count [2]: 123%; inhibition [3]: -20% (inactive); nuclei count [3]: 120%; fluorescence slope [4]: -0.602 (inactive); NADPH fluorescence slope [5]: 1.2e-05 (inactive); slope [6]: 0.00666 (inactive); inhibition [7]: 12.3% (inactive); inhibition [8]: 20.7% (inactive)

Q: With `COc1ccccc1NC(=O)c1ccc(COc2ccccc2OC)o1` as the compound, how does the cell count [1] read?
A: 596

Q: And the inhibition [1]?
A: -15.7% (inactive)

Q: And the inhibition of aggregation [2]?
A: -20% (inactive)

Q: And the nuclei count [2]?
A: 132%

Q: What about the inhibition [3] of the same compound?
A: -77.6% (inactive)

Q: And the nuclei count [3]?
A: 107%

Q: What about the fluorescence slope [4] of the same compound?
A: -0.605 (inactive)

Q: And the NADPH fluorescence slope [5]?
A: 2.4e-05 (inactive)

Q: What about the slope [6] of the same compound?
A: 0.00349 (inactive)

Q: What about the inhibition [7] of the same compound?
A: 12.4% (inactive)

Q: What about the inhibition [8] of the same compound?
A: 4.47% (inactive)

Q: Which results are given for `Cc1c(NC(=O)C2(c3ccccc3)CCOCC2)c(=O)n(-c2ccccc2)n1C`?
A: cell count [1]: 552; inhibition [1]: 11.5% (inactive); inhibition of aggregation [2]: 9.2% (inactive); nuclei count [2]: 90.5%; inhibition [3]: 25.9% (inactive); nuclei count [3]: 130%; fluorescence slope [4]: -0.435 (inactive); NADPH fluorescence slope [5]: 2.3e-05 (inactive); slope [6]: 0.00624 (inactive); inhibition [7]: 0.891% (inactive); inhibition [8]: 9.22% (inactive)

Q: Which results are given for `COc1ccc(C)cc1NC(=O)CN(Cc1nnc(-c2ccc(Cl)cc2)o1)C1CCCC1`?
A: cell count [1]: 392; inhibition [1]: 2.4% (inactive); inhibition of aggregation [2]: -4.1% (inactive); nuclei count [2]: 85.9%; inhibition [3]: -43.8% (inactive); nuclei count [3]: 110%; fluorescence slope [4]: -0.478 (inactive); NADPH fluorescence slope [5]: 2.2e-05 (inactive); slope [6]: 0.00634 (inactive); inhibition [7]: -26.9% (inactive); inhibition [8]: -33.6% (inactive)

From PubChem BioAssay
